Test [1] can be described thus: inhibitors of TNFa-induced NFkB p65 translocation, primary screen, imaging, HUVEC, MLSMR starter and 10KST1 sets (AID 438;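 active = inhibition above 20% together with a positive visual image hit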;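 also: compound added about 3h40 before a 20 min TNFalpha stimulation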;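 as to inhibition: signal is the nuclear over cytoplasmic p65 intensity ratio per well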). The settings on record: HUVEC TNFa-induced p65 nuclear translocation; cell count: measured here: nuclei count (cytotoxicity indicator), at 2.08 µM; inhibition: at 2 µM, stronger effect = higher value, 0% TNFa-plus-vehicle, 100% no-TNFa wells.
Test [2] in a line: inhibitors of mutant huntingtin aggregation, primary screen, imaging, exon1htt(103Q)mCFP cells, high-content imaging (AID 483;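 active = visual image review flags a hit and inhibition of aggregation exceeds 20%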;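 also: compound exposure lasted 3 days before fixation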;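 as to nuclei count: percent of the per-plate median nuclei count of sample wells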). As to conditions: exon1htt(103Q)mCFP cell line, aggregate imaging, at 2 µM; inhibition of aggregation: stronger effect = higher value; nuclei count: measured here: cell count, toxicity.
The nature of test [3]: inhibitors of E-selectin induction by TNFa, primary screen, imaging, HUVEC, immunofluorescence, MLSMR starter and 10KST1 sets (AID 487;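 active = visually confirmed hit in the image check and inhibition above 20%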;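 as to inhibition: signal is fraction of cell area covered by stained E-selectin grains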;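 as to nuclei count: 100% = median nuclei count of all wells on the same plate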). As to conditions: HUVEC TNFalpha-induced E-selectin immunofluorescence imaging, at 2 µM; inhibition: stronger effect = higher value; nuclei count: measured here: cell number, toxicity.
The target in test [4] is Voltage-gated potassium channel subunit beta-2 (Rattus norvegicus) (UniProt P62483). Description: KvBeta enzyme negative modulators, primary screen, biochemical, NADPH fluorescence (AID 622;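 active = fluorescence slope higher than the sample average by over 3 SD, cut at about -0.22 in these data, passing the limit was not always enough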;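 also: slope of raw intensity against log time taken from 70 to 1610 s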). As to conditions: recombinant KvBeta, 4-cyanobenzaldehyde reduction, at 10 µM, stronger effect = higher value.
Chain of Voltage-gated potassium channel subunit beta-2 (Rattus norvegicus) (P62483 whole entry, looked up): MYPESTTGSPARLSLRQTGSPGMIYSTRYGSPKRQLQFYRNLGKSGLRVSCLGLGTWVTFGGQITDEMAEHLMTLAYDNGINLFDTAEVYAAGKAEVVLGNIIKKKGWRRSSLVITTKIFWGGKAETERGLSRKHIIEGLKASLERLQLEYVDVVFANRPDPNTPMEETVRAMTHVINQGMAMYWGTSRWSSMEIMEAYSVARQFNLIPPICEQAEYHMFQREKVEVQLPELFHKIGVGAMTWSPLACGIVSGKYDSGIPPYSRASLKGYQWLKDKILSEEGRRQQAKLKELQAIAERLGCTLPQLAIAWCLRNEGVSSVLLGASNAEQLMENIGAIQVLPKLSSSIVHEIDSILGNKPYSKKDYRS
The target is the same in test [5]. The test can be described thus: KvBeta positive modulators, primary screen, biochemical, NADPH fluorescence (AID 623;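 active = NADPH fluorescence slope more negative than the mean of all samples by about 3 SD, 99.7% confidence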;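 also: fluorescence intensity change per second fitted from 20 to 320 s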). The settings on record: Recombinant KvBeta, NADPH fluorescence decrease slope, 10 min; at 10 µM; stronger effect = lower value.
Test [6] concerns the target Alpha-2C adrenergic receptor (Homo sapiens) (UniProt P18825). The test can be described thus: modulators of alpha2C/GIRK thallium flux, primary screen, cell-based, HEK293 alpha2C/GIRK1/2 (AID 624).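 Also: slope of fluorescence ratio to pre-addition baseline per second over 15 to 24 s.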 As to conditions: thallium flux BTC fluorescence, at 10 µM, actives lie on both sides.
The nature of test [7]: inhibitors of Sendai virus-induced IRF3 signaling, primary screen, TLR/RLR signaling modifier project, cell-based, Sendai virus stimulus, luciferase, 10K MLSCN set (AID 602276;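 active = inhibition at or above 50% at 10 µM; inactive = inhibition below 50%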;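 also: firefly luciferase from ISG56 promoter only with Renilla not read in this screen; 0% = Sendai virus plus DMSO and 100% = medium plus DMSO without virus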). As to conditions: HEK293 RL24 IRF3 luciferase reporter, at 10 µM, stronger effect = higher value. (In a reporter assay the amount or activity of a reporter protein is the signal.)
Test [8] in a line: inhibitors of poly I:C-induced TLR3 signaling, primary screen, cell-based, poly I:C stimulus, luciferase, 10K MLSCN set (AID 602277;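 active = inhibition of the reporter signal at or above 50%; inactive = inhibition below 50%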). The settings on record: HEK293-TLR3 RL24 IRF3 luciferase reporter, at 10 µM, stronger effect = higher value.

Active and inactive are the calls of the source.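 The calls were made as follows, unless noted: active = fluorescence slope after compound addition differing from the mean of all screened samples at 99.7% confidence, in either direction; inactive = the rest.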

As usually defined, the inhibition is the change of the read-out against control, counted positive when it falls.

Chain of Alpha-2C adrenergic receptor (Homo sapiens) (P18825 whole entry, looked up): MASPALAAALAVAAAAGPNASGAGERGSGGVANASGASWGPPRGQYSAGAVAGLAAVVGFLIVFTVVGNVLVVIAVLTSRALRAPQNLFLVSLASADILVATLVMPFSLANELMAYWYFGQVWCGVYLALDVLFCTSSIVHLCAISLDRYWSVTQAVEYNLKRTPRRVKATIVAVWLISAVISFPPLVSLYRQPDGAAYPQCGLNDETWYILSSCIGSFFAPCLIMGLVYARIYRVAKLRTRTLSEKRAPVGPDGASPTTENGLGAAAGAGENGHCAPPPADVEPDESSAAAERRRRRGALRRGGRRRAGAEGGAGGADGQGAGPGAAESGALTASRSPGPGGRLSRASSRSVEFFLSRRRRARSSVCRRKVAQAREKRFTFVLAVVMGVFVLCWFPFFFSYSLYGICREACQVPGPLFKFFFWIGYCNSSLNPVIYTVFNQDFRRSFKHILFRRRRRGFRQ

With `O=C(c1cccnc1)N1CCN(Cc2ccc3c(c2)OCO3)CC1`, the cell count in test [1] turned out to be 64. The inhibition in test [1] is 11% (inactive); in test [3], 29.2% (inactive); in test [7], 14.2% (inactive); in test [8], 13.5% (inactive). In addition, in test [2], the inhibition of aggregation is -2.8% (inactive). For the same compound, the nuclei count was found to be 88.3% in test [2] and 87.6% in test [3]. The fluorescence slope in test [4] is -0.411 (inactive). The NADPH fluorescence slope in test [5] was -5.6e-05 (inactive). The slope in test [6] was 0.00498 (inactive).
On to `O=C(CCn1c(=O)oc2ccccc21)N1CCN(c2ccccc2Cl)CC1`, for which, in test [1], the cell count came to 570. The inhibition in test [1] is 3.9% (inactive); in test [3], 26.9% (inactive); in test [7] it was 49.8% (inactive); in test [8], 19.6% (inactive). Also, in test [2], the inhibition of aggregation was -52.3% (inactive). The nuclei count stood at 22.3% in test [2] and 81.9% in test [3]. For the same compound, the fluorescence slope in test [4] is -0.379 (inactive). The NADPH fluorescence slope in test [5] is -2e-05 (inactive). For the same compound, in test [6], the slope is 0.0037 (inactive).
As for `COc1ccc(N2CCN(Cc3nc4c(c(=O)[nH]c(=O)n4C)n3CC(C)=O)CC2)cc1`, the cell count in test [1] was 682. Further, the inhibition in test [1] was 0.5% (inactive); in test [3] it was -37.3% (inactive); in test [7] it was 4.33% (inactive); in test [8] it was 29.5% (inactive). In test [2], the inhibition of aggregation was -29.1% (inactive). The nuclei count in test [2] came to 126%; in test [3], 119%. Moreover, in test [4], the fluorescence slope is -0.578 (inactive). The NADPH fluorescence slope in test [5] is -2.9e-05 (inactive). Moreover, the slope in test [6] is 0.00484 (inactive).
With `Nc1nc(N2CCCCC2)nc(N(c2ccccc2)c2ccccc2)n1`, the cell count in test [1] was determined as 710. Besides, the inhibition is -2.9% (inactive) in test [1], -33% (inactive) in test [3], 10.2% (inactive) in test [7] and 34.4% (inactive) in test [8]. Further, in test [2], the inhibition of aggregation was 23.2% (inactive). Besides, the nuclei count amounted to 88% in test [2] and 91.6% in test [3]. For the same compound, the fluorescence slope in test [4] is -0.544 (inactive). Besides, in test [5], the NADPH fluorescence slope was -5.4e-05 (inactive). Moreover, the slope in test [6] was 0.00708 (inactive).
For `COc1ccc(-c2noc(CN(C(=O)C(C)(C)C)C(C)C)n2)cc1`, the cell count in test [1] came out at 420. Moreover, the inhibition in test [1] was 5% (inactive); in test [3] it was -73% (inactive); in test [7], -16.3% (inactive); in test [8] it was -34% (inactive). The inhibition of aggregation in test [2] is 10.8% (inactive). For the same compound, the nuclei count in test [2] was 93%; in test [3] it was 117%. In addition, in test [4], the fluorescence slope is -0.43 (inactive). For the same compound, the NADPH fluorescence slope in test [5] is -5.1e-05 (inactive). For the same compound, the slope in test [6] was 0.00416 (inactive).
As to `CCOC(=O)N1CCN(CC(=O)Nc2cc(C)nn2-c2nc3ccccc3s2)CC1`, in test [1], the cell count is 859. For the same compound, the inhibition is 9.9% (inactive) in test [1], -132% (inactive) in test [3], 13.7% (inactive) in test [7] and 27.3% (inactive) in test [8]. For the same compound, in test [2], the inhibition of aggregation was -38.2% (inactive). For the same compound, the nuclei count in test [2] came to 101%; in test [3] it was 122%. Further, the fluorescence slope in test [4] is -0.609 (inactive). Moreover, in test [5], the NADPH fluorescence slope was 2.4e-05 (inactive). In addition, the slope in test [6] was 0.00559 (inactive).
`COc1ccc(N(CC(=O)NCCSC(C)(C)C)S(C)(=O)=O)c(OC)c1`: the cell count in test [1] stood at 387. Moreover, the inhibition in test [1] was -1.4% (inactive); in test [3] it was -18.2% (inactive); in test [7] it was 18.9% (inactive); in test [8], 20.9% (inactive). In addition, the inhibition of aggregation in test [2] was 12.9% (inactive). For the same compound, the results for the nuclei count in test [2] and in test [3] were 104% and 120%, respectively. The fluorescence slope in test [4] was -0.537 (inactive). In addition, the NADPH fluorescence slope in test [5] was 0.000155 (inactive). Besides, the slope in test [6] was 0.00708 (inactive).
For `Cc1ccc(-c2nnc3c4ccccc4c(C)nn23)cc1NC(=O)c1ccco1`, the cell count in test [1] is 641. For the same compound, the inhibition is -11% (inactive) in test [1], -106% (inactive) in test [3], -0.847% (inactive) in test [7] and -4.54% (inactive) in test [8]. Moreover, in test [2], the inhibition of aggregation was 17.5% (inactive). Further, the results for the nuclei count in test [2] and in test [3] were 102% and 115%, respectively. In addition, the fluorescence slope in test [4] is -0.602 (inactive). The NADPH fluorescence slope in test [5] was 2.3e-05 (inactive). In addition, the slope in test [6] was 0.00729 (inactive).
In the case of `CCSCCNC(=O)c1cc(-n2cnnc2)ccc1Cl`, the cell count in test [1] worked out at 685. Besides, the inhibition was 1.3% (inactive) in test [1], 24.9% (inactive) in test [3], 16.3% (inactive) in test [7] and 20.3% (inactive) in test [8]. In test [2], the inhibition of aggregation is -2.3% (inactive). Moreover, the nuclei count in test [2] came to 97.1%; in test [3] it was 89.9%. Moreover, the fluorescence slope in test [4] is -0.633 (inactive). For the same compound, the NADPH fluorescence slope in test [5] is -9.8e-06 (inactive). Also, the slope in test [6] is 0.0037 (inactive).
On to `O=C(CCc1nc2ccccc2s1)OCC(=O)N1CCN(C(=O)c2ccco2)CC1`, for which the cell count in test [1] came out at 641. The inhibition in test [1] was -7.6% (inactive); in test [3] it was -126% (inactive); in test [7] it was 14.9% (inactive); in test [8], 24.8% (inactive). Also, the inhibition of aggregation in test [2] is -0.7% (inactive). Moreover, the nuclei count in test [2] was determined as 100%; in test [3], 128%. Also, the fluorescence slope in test [4] is -0.584 (inactive). In addition, the NADPH fluorescence slope in test [5] was -2.7e-05 (inactive). Further, in test [6], the slope is 0.00548 (inactive).
In the case of `Cc1ccc2oc(C(=O)Nc3c(C)n(C)n(-c4ccccc4)c3=O)c(C)c2c1`, the cell count in test [1] came to 776. In addition, the inhibition was -5% (inactive) in test [1], -37.6% (inactive) in test [3], -5.27% (inactive) in test [7] and 7.35% (inactive) in test [8]. The inhibition of aggregation in test [2] was -1.5% (inactive). The nuclei count in test [2] was determined as 109%; in test [3] it was 108%. Also, in test [4], the fluorescence slope is -0.616 (inactive). Moreover, the NADPH fluorescence slope in test [5] is -2.7e-05 (inactive). The slope in test [6] was 0.00692 (inactive).
`Cc1csc(SCCn2c(N3CCCC3)nc3c2c(=O)[nH]c(=O)n3C)n1`: the cell count in test [1] was determined as 445. Besides, the inhibition in test [1] is 53.9% (active); in test [3], -26.1% (inactive); in test [7] it was 1.74% (inactive); in test [8], 16.5% (inactive). For the same compound, in test [2], the inhibition of aggregation is -7.1% (inactive). The nuclei count came to 110% in test [2] and 127% in test [3]. The fluorescence slope in test [4] was -0.38 (inactive). For the same compound, in test [5], the NADPH fluorescence slope is -3.1e-05 (inactive). In test [6], the slope was 0.00532 (inactive).
`Cc1ccc(C(c2sc3ncnn3c2O)N2CC(C)CC(C)C2)cc1` (centres undefined): the cell count in test [1] is 628. The inhibition in test [1] is -2.4% (inactive); in test [3], -22.9% (inactive); in test [7], 10.9% (inactive); in test [8], 35.9% (inactive). In addition, the inhibition of aggregation in test [2] was 14.8% (inactive). Besides, the nuclei count came out at 80.8% in test [2] and 101% in test [3]. In test [4], the fluorescence slope was -0.58 (inactive). Further, the NADPH fluorescence slope in test [5] is -5.6e-05 (inactive). The slope in test [6] is 0.00795 (inactive).
Consider `CCc1nn2c(N3CCOCC3)cc(C)nc2c1-c1ccc(F)cc1`, for which the cell count in test [1] was found to be 716. Also, the inhibition in test [1] is -9.7% (inactive); in test [3], -46.2% (inactive); in test [7], 10.6% (inactive); in test [8], 18.4% (inactive). Further, the inhibition of aggregation in test [2] is -24.7% (inactive). Moreover, the nuclei count in test [2] was determined as 101%; in test [3] it was 114%. Also, the fluorescence slope in test [4] is -0.465 (inactive). For the same compound, in test [5], the NADPH fluorescence slope is -0.000126 (inactive). Besides, in test [6], the slope was 0.0049 (inactive).
